Results on 12 molecules are retold here after PubChem BioAssay (NCI).

What all share (experiment): NCI-60 one-dose screen, 48 h (100 = growth as untreated, 0 = no growth, -100 = all killed)
Common to all, as to conditions: 10 µM unless noted

Assay [1] relates to HCT-15 colon.
Assay [2] has as its system HT29 colon.
Assay [3] relates to SNB-75 CNS.
In assay [4] the test system is SNB-19 CNS.
Assay [5] deals with U251 CNS.
The subject of assay [6] is PC-3 prostate.
Assay [7] deals with SK-MEL-5 melanoma.
The subject of assay [8] is UACC-62 melanoma.
Assay [9] relates to LOX IMVI melanoma.
The test system of assay [10] is SK-MEL-28 melanoma.

“And” between values parts separate entries of the source, which are not always exact repeats. Equal values may be shown once. About 83,000 compounds went through this panel and 20% of them were active in at least one assay; those are over-represented in the sample as a whole.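 Interpretation: 100, growth as untreated; towards 0, rising growth inhibition; 0, no net growth; 0 to -100, cell death. Compounds scoring below 10 were considered active.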 Values without a mark were called inactive. The source made the active and inactive calls.

As to `COc1cc(CNC(=O)C[C@H](C)CCC=C(C)C)ccc1OCc1cn(-c2ccccc2F)nn1`, the growth in assay [1] is 82.8%; in assay [2] it was 97.4%; in assay [3], 10.6%; in assay [4], 55.7%; in [5] it was 61.6%; in assay [6] it was 87.9%. Further, the growth in assay [7] is 70.8%; in [8] it was 69.5%; in assay [9] it was 76.7%; in [10], 94.9%.

Take `Cc1cccc(/C=C/c2ccc(NC(=S)NCCCCN(C)C)cc2)c1`: the growth in assay [1] is -99.4% (active); in assay [2], -64.2% (active); in assay [3] it was -84.4% (active); in assay [4] it was -84% (active); in [5], -64.8% (active); in [6] it was -40.4% (active). In addition, the growth in [7] was -92.3% (active); in assay [8] it was -88.4% (active); in assay [9], -99.1% (active); in assay [10] it was -96.5% (active).

Turning to `Cc1ccccc1NC(=O)c1cccc(NC(=O)CCl)c1`, the growth is 43.5% in assay [1]; 35.6% in [2]; 53.9% in [3]; 72.7% in assay [4]; -53.1% (active) in assay [5]; 55.8% in assay [6]. In addition, the growth in assay [7] is 44.2%; in [8], 24.4%; in assay [9], -47.5% (active); in [10] it was 71.1%.

Consider `CC(=O)c1c2c(c3ccc4c5ccccc5ccc4n13)C(=O)c1ccccc1C2=O`, for which the growth in [1] was 81.6%; in assay [2] it was 107%; in assay [3], 93.8%; in [4] it was 65.4%; in assay [5], 82.9%; in assay [6], 77.5%. For the same molecule, the growth in assay [7] was 63.7%; in assay [8], 87%; in assay [9], 64.5%; in assay [10], 101%.

Consider `O=C1N/C(=N\c2nccs2)S/C1=C\c1ccc([N+](=O)[O-])cc1`, for which the growth in assay [1] is 16%; in assay [2], 17.2%; in [3], 34.1%; in assay [4], 9.41% (active); in assay [5], 7.89% (active); in assay [6], 17.6%. For the same molecule, the growth in [7] was -8.09% (active); in [8], 2.3% (active); in [9] it was 12.5%; in [10], 6.49% (active).

Consider `Cn1ncc2c(N)nc(Oc3ccccc3-c3ccccc3)nc21`, for which the growth was 10.7% in assay [1]; 14.9% in assay [2]; 8.98% (active) in assay [3]; 33.8% in assay [4]; 32.6% in assay [5]; 58.5% in assay [6]. Further, the growth was 0.935% (active) in [7], 26.3% in [8], 34.7% in assay [9] and 53.7% in assay [10].

For the molecule `Nc1cccc(-n2c(COc3ccc(I)cc3)nc3ccccc32)c1`, the growth in assay [1] is 74.6% and 104%; in assay [2], 78.7% and 114%; in assay [3], 52.9% and 91.4%; in assay [4], 93.5% and 98.6%; in assay [5], 84.8% and 101%; in [6] it was 63.9% and 104%. The growth in assay [7] was 60% and 99.8%; in [8] it was 57.6% and 92.2%; in [9] it was 80% and 101%; in assay [10], 98.9% and 98.7%.

In the case of `Cc1cc(C(NC(=O)C2CC3(CC(Nc4cccc5c4C(=O)N(C4CCC(=O)NC4=O)C5=O)C3)C2)c2ccc3c(c2)OC(F)(F)O3)c(O)c2ncccc12` (stereo not given), the growth in assay [1] is 21.1%; in [2], 29.1%; in assay [3], 25.1%; in assay [4], 7.79% (active); in [5], 7.11% (active); in assay [6] it was 17.8%. Besides, the growth was -64.5% (active) in assay [7], -41% (active) in assay [8], -4.96% (active) in [9] and 0.772% (active) in [10].

`CCN1CCN(Cc2ccc(C(=O)Nc3cccc(Nc4ccc5c(OC)cccc5n4)c3)cc2C(F)(F)F)CC1`: the growth in [1] was -83.3% (active); in [2], -67.6% (active); in assay [3], -89.7% (active); in assay [4] it was -99.7% (active); in assay [5], -80.9% (active); in [6], -38.6% (active). Also, the growth is -99.2% (active) in [7], -95.1% (active) in assay [8], -92.1% (active) in assay [9] and -100% (active) in assay [10].

As to `Cc1ccc(C2CC(c3ccc(NC(=S)Nc4ccccc4)cc3)=NN2c2ccc(S(N)(=O)=O)cc2)cc1` (stereo not given), the growth in assay [1] is 4.26% (active); in assay [2], 1.32% (active); in assay [3] it was 21.4%; in [4] it was 23.1%; in [5] it was 5.8% (active); in [6], 7.16% (active). For the same molecule, the growth in [7] is 27.9%; in assay [8], 17%; in [9] it was 14.9%; in assay [10], -57.7% (active).

As to `O=C1/C(=C/c2cccc3c2OCO3)Cc2c(F)cc(Br)cc21`, the growth in assay [1] is 102%; in [2], 118%; in [3] it was 97.1%; in [4], 103%; in assay [5] it was 105%; in assay [6], 107%. Besides, the growth is 101% in assay [7], 91.8% in assay [8], 99.8% in [9] and 115% in [10].

`CN1C(=O)C(O)(CC(=O)c2cc3ccccc3oc2=O)c2ccccc21` (stereo not given): the growth in assay [1] was 94.7%; in assay [2], 104%; in assay [3], 107%; in assay [4], 93.3%; in assay [5], 97.2%; in assay [6] it was 92.4%. Moreover, the growth in assay [7] is 100%; in assay [8], 86.8%; in assay [9], 87.9%; in assay [10], 107%.
